The values below come from PubChem BioAssay (NCATS).

Records with an inconclusive call do not appear. Values without a mark were called inactive. The source made the active and inactive calls. The call rests on the fitted dose curve; in most records, active means well fitted inhibition curve with a large enough effect in the repeat runs; inconclusive means weak or mixed curves; inactive means no such curve, though single readings can be large or run the other way.
On the % scale 0 is the no-effect control and ±100 the full control effect; potency means the concentration at half of the fitted maximal effect.

Chain of Cytochrome P450 2C9 (Homo sapiens) (P11712 whole entry, looked up): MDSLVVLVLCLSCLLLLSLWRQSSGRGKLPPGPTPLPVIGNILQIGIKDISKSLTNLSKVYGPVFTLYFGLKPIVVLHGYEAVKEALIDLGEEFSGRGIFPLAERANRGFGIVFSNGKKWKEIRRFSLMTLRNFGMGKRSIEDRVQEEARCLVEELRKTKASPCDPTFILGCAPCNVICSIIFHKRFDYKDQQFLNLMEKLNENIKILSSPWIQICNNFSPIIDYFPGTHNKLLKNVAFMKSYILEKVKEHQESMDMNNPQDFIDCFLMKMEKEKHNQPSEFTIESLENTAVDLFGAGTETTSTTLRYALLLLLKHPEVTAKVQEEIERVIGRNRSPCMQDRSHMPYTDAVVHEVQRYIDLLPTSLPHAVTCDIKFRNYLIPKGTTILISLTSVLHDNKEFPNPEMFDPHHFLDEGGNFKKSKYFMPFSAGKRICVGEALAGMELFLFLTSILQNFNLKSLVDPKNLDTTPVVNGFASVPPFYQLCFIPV

The assay has as its target Cytochrome P450 2C9 (Homo sapiens) (UniProt P11712). As to the kind of experiment: Cytochrome P450 family 2 subfamily C member 9 (CYP2C9) small molecule antagonists: luciferase biochemical (cell-free) qHTS assay (AID 1645842). Further: nearly all actives have a fitted effect of over 55% in size. Particulars: P450-Glo CYP2C9 enzyme assay, luciferin luminescence; series mostly up to 57.4 µM; activity change, negative = inhibition: at the top concentration. The essentials:
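Luminescence, after 20 min with luciferin detection reagent, reflected CYP2C9 turnover during a 1 h NADPH-driven reaction at 37C. Enzyme-substrate mix contained 0.4% bovine serum albumin and was preincubated with compound 10 min at room temperature.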
(In general: qHTS replaces the single test concentration by a dilution series.)
As to `Cc1ccc(NC(=O)c2cccc(N(C)C)c2)cc1NC(=O)c1ccc(O)cc1`, the Potency is 7.56 µM (active).

For the compound `C[C@H]1COC2=C1C(=O)C(=O)c1c2ccc2c1CCCC2(C)C`, the Potency is 19 µM (active).

Consider `CCC(=O)N1CCN(c2ccc(-n3c(=O)ccc4cnc5ccc(-c6cnc7ccccc7c6)cc5c43)cc2C(F)(F)F)CC1`, for which the Potency is 10.7 µM (active).

With `CCn1c(-c2nonc2N)nc2cncc(CNC3CCNCC3)c21`, the “activity change, negative = inhibition” value is 1%.

Turning to `CN1CCN(c2cccc(Nc3nc4c(-c5ccc(S(C)(=O)=O)cc5)cccn4n3)c2)CC1`, the Potency was 12 µM (active).

Regarding `O=C(CO)N1CCC(c2[nH]nc(-c3ccc(Cl)cc3)c2-c2ccncn2)CC1`, the Potency was 6.74 µM (active).

With `O=C(CC12CC3CC(CC(C3)C1)C2)Nc1cccc2nc(NCCNCCO)ccc12`, the “activity change, negative = inhibition” value is 10.2%.

With `CNc1nc(Nc2ccc(C(=O)N3CCOCC3)cc2OC)ncc1Cl`, the “activity change, negative = inhibition” value was 0.968%.

On to `Cc1cc(OCCCS(C)(=O)=O)cc(C)c1-c1cccc(COc2ccc3c(c2)OC[C@H]3CC(=O)O)c1`, for which the Potency is 21.3 µM (active).

On to `O=C(c1ccc(C(=O)N2CCC(N3CCCC3)CC2)c(Nc2ccccc2)c1)N1CCC(N2CCCC2)CC1`, for which the “activity change, negative = inhibition” value was -13.9%.

Regarding `CCCCn1c(=O)n(Cc2ccccc2F)c(=O)c2[nH]c(Cc3ccc(NC(C)=O)cc3)nc21`, the Potency was 6.01 µM (active).

With `N#CC(c1ccc(Cl)cc1)c1c(Cl)cc(-n2ncc(=O)[nH]c2=O)cc1Cl` (stereo not given), the Potency was 19 µM (active).

For `CNC(=O)c1ccc2c(C(=Nc3cccc(CN(C)C)c3)c3ccccc3)c(O)[nH]c2c1`, the “activity change, negative = inhibition” value is -35.4%.

In the case of `Cc1csc(-c2nnc(Nc3ccc(Oc4ncccc4-c4ccnc(N)n4)cc3)c3ccccc23)c1`, the Potency was 12 µM (active).

`CC1=C(C(=O)Nc2cc3cn[nH]c3cc2F)C(c2ccc(C(F)(F)F)cc2)CC(=O)N1` (stereo not given): the Potency is 19 µM (active).

In the case of `COc1cc2nccc(Oc3ccc(NC(=O)Nc4cc(C)on4)c(Cl)c3)c2cc1OC`, the Potency is 19 µM (active).

As for `CCN1CCN(c2ccc(Nc3cc(N(C)C(=O)Nc4c(Cl)c(OC)cc(OC)c4Cl)ncn3)cc2)CC1`, the Potency was 23.9 µM (active).

Consider `CC1(C)CC(=O)c2c(C(F)(F)F)nn(-c3ccc(C(N)=O)c(NC4CCC(O)CC4)c3)c2C1` (stereo not given), for which the Potency was 6.01 µM (active).

`CNC(=O)c1cc(Oc2ccc(NC(=O)Nc3ccc(Cl)c(C(F)(F)F)c3)c(F)c2)ccn1`: the Potency was 9.52 µM (active).

With `CC(C)CN(C[C@@H](O)[C@H](Cc1ccccc1)NC(=O)O[C@H]1CO[C@H]2OCC[C@H]21)S(=O)(=O)c1ccc(N)cc1`, the Potency was 7.56 µM (active).
